We go through 107 sequences from PubChem BioAssay AID1508600 (Functional Genomics Laboratory (NCATS/FGL), 2020).

Screen size: about 53,000 sequences; about 3,700 (7%) were called active. This excerpt belongs to a sample that is enriched for actives. Values without a mark were called inactive.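 The calls were made as follows: active = gene knockdowns whose robust z-score for IL-1 alpha signal is at least 2 or at most -2, so actives lie on both sides; inactive = the rest.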

The assay in a line: Components of the Cytosolic LPS Sensing Pathway: Gene Identification via Genome-wide siRNA Screen.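 Also: robust z of the log signal after scaling to non-targeting control siRNA wells of the plate.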 Particulars: RAW264.7 macrophages, IL-1a HTRF, actives lie on both sides, screened at 100 nM (by protocol), cells primed 5 h with Pam3CSK4 first. An outline of the steps: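 Knockdown: 100 nM siRNA, 48h, RAW264.7. Stimulation: Pam3CSK4 5 h, then LipidA via TransIT-TKO 24 h. Output: supernatant IL-1a HTRF, negative-control-normalized, log robust z-score; viability by CellTiter-Glo.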
For orientation: TR-FRET usually uses a lanthanide donor and a delayed reading to cut background.
As to “CCAUGGCUUACGAGAGACATT against Mavs”, the z-score is -0.884.

Take GGUUAUCAUACUUUUUGUGTT against Phf10: the z-score is -0.582.

For GGAGCAACACUUGCGUACUTT against Ccnq, the z-score was 1.32.

Turning to GGCACUGCCAUUAACAAAATT against Nrip1, the z-score is 0.0122.

For GGUCAAAGGGAAACAAGUUTT against Creb3l4, the z-score is -2.02 (active).

As for UGUUCCUAGGUCAGCUACUTT against Olfr1200, the z-score was -1.54.

Turning to GGGAGAUGUCUUACACAUGTT against Fkbp2, the z-score was 1.12.

GCACAGAAAUAUUAAAGUCTT against Foxp4: the z-score was -1.7.

Regarding GCUUUGACUGGAAUGACGGTT against Pex7, the z-score is -2.2 (active).

Take GGUUUGAAUUCAAGUUCAUTT against Klhl5: the z-score is 0.616.

As to GCCAAUAGCUCCAGCUUGATT against Olfr668, the z-score was 0.534.

Turning to GGAAGAAGGAACAUGAUCUTT against Mrpl52, the z-score was -0.928.

Regarding CCGUGUGACAUUUGAGUAUTT against Crhbp, the z-score was 1.42.

Regarding CCUGAACUAUAGAUGGAUUTT against Manba, the z-score was 3.37 (active).

For the sequence GGUUCUUCAGGCCACUGAUTT against Dnaaf2, the z-score was 0.982.

Take GCAGAGGCUCGUCCAUAUATT against Dnpep: the z-score is -0.205.

In the case of GGUAGCAGUUGCUUUAAUATT against Siah2, the z-score is 2.65 (active).

In the case of GCCACGUCUGAACACUUCATT against Vamp8, the z-score is 0.873.

For GCACUGCCAGAGGUUCUGUTT against U90926, the z-score is -0.107.

As to CCUUACCAGGAAACAUAUUTT against Dennd10, the z-score was -1.33.

With AAACCAUACUUGAAAGAAATT against Olfr943, the z-score was -0.36.

Consider GGCCUAAGCAAGUUGCGCATT against Fbxl8, for which the z-score was 1.5.

As for CCCAACUUAAAAGUACGUUTT against Hdac5, the z-score is 0.83.

On to GGACAUGUGUAAAUAAUCATT against En2, for which the z-score is 3.4 (active).

Turning to CGGAAGCCUCCACAAAUAATT against Apba1, the z-score was 0.0959.

As to GGCAAUUCAUUGCAUGUUATT against Cdc42ep3, the z-score is -0.177.

Consider GGAAUGUAACUGAAAGACUTT against Myo1c, for which the z-score is 0.486.

With GGACAAGUUUGACUGUUACTT against Als2cl, the z-score is 0.158.

For GGAAAAACUGGUCUAUCAATT against Polr3f, the z-score is 1.47.

As to “CUUUUACACCAUCAUGACGTT against Mrgpra5”, the z-score is -2.06 (active).

CUUAGUGCUCUGGGAGCAGTT against Ms4a5: the z-score was 0.487.

For GGCCAUUGUUGAAAUGUACTT against Myh14, the z-score is 0.175.

Regarding GCAAGACAAGUUCUACGAUTT against Csad, the z-score was 1.83.

Regarding GGAGAAAGAGAUUCCUAUUTT against Triap1, the z-score is -0.818.

With GGAAAUGUGGAAUACACCGTT against Prl7a2, the z-score is 1.39.

Turning to CCCUCGGUGCCUAAUAAAUTT against Hsd17b10, the z-score is -0.0731.

On to GGGCAGAGUGGAGUAUCUGTT against Cbx4, for which the z-score was -1.35.

For GCUCAUGUAGGAUGUAUAUTT against Olfr146, the z-score is -0.483.

As to GCUCCUAUGGCAACAUCGUTT against Olfr303, the z-score was 2.11 (active).

With GCAAUCUAUAAGAGGUACATT against Axin2, the z-score was 1.79.

Consider GGCACCCAUUCCUAAAAUGTT against Hmgn5, for which the z-score is -0.929.

For the sequence GGUUAAACCCUCUUCUCAUTT against Uhrf2, the z-score is -0.645.

For the sequence GCCUGUUGCUAUGAAUGGUTT against Zfp597, the z-score is -0.353.

Consider GCCUUACUACUACAACAACTT against Prpf40b, for which the z-score was 2.08 (active).

Regarding GGUGCAAAGCUUGAAAAUGTT against Gpr150, the z-score was -0.324.

As for GGAUGAGUUAAGUUUCUCATT against Sh3d19, the z-score is -1.57.

Turning to GCAUUUGGAAUUUACCAUGTT against Wdr47, the z-score was 1.13.

Take GGAGUUUUGGGUGAUGAUATT against Olfr974: the z-score is -2.41 (active).

As to CCCUCUACACUAUACCACATT against Olfr347, the z-score is -0.498.

In the case of GGCAGUUUGUUAAUGAAUGTT against Pcsk1, the z-score was -0.901.

Turning to GUUUUGUUUCAGAGCAGAATT against Olfr900, the z-score is -0.134.

Consider GGAAACAAGGAAGCAAUUATT against Psmd1, for which the z-score was -3.01 (active).

Turning to CCUUGGCAGGUAUAGUGUUTT against Klk9, the z-score was -1.09.

As to GGAUCUUCUUCUAUCAGUCTT against Ncf4, the z-score was 0.487.

As for GGAAAGUUCCAAGUUACCATT against Arl13b, the z-score was 1.18.

Turning to GCGUGUCCUAUAGCAUCUGTT against Cela1, the z-score was -0.106.

As to GGAAGAUGCCUACUUCAGATT against 4632433K11Rik, the z-score is 2.5 (active).

As for GCCGAGGCUGUUGUGUUGATT against Gpaa1, the z-score was -1.04.

Turning to GGAUCAUGAGAAUAUCAUCTT against P4hb, the z-score was 0.816.

In the case of GGUUUACCUCUAUGCUAUGTT against Upk3a, the z-score is 1.39.

For GGUUGGCACAACUGUGUACTT against Cr2, the z-score is -0.0754.

For the sequence GGCUUCUGGACCUCAAACATT against Zfp92, the z-score is -2.14 (active).

As for GCUAAACAUAAAAAUCGACTT against Garre1, the z-score is -1.27.

As for GGGUAUUUCCACUUCAUAGTT against Acsm2, the z-score is 1.59.

Turning to GCCUAGACAAUGGUGACCUTT against Nsfl1c, the z-score is -0.772.

As for GGACCCAGCAGUCAAGAUATT against 9930038B18Rik, the z-score is 0.0416.

On to GGAAAGCCACUGUGUAAAATT against Armc9, for which the z-score was 0.594.

Regarding GGAAGAAAGAGAGGUGUGATT against Nxf2, the z-score is -2.26 (active).

Regarding CUUUAUGGGUCGUGGAGGATT against Hnrnpa3, the z-score is -1.12.

As to GGUACAAAGCCAUUGUACGTT against Grpr, the z-score was -0.381.

Take GCUGUUUUCUUUCCAUUUCTT against Olfr981: the z-score is -1.1.

On to GGUGGAGGUCUGGUUUAAGTT against Gsc, for which the z-score is -0.4.

Consider GGUGCUAAAAAUGAGCCUUTT against Urm1, for which the z-score is -1.66.

Consider CGCCGCACAGUUAAUGCUUTT against Mettl17, for which the z-score was 0.973.

For GCAGGUUUAACAACUUACUTT against Dmgdh, the z-score was 3.07 (active).

Consider GCCAGUUUGUGUGCAAAAATT against Lrp1, for which the z-score was -0.551.

In the case of GUCAGAACAAAACCAAAUGTT against E330013P04Rik, the z-score is -0.152.

As for GGAAAUUCUGGCAUAAAUUTT against Cd86, the z-score was -0.732.

As to GGAGAAGCAAAACUUUUAATT against Snrpa1, the z-score is -2.87 (active).

In the case of GCCAGGAUACUAAGUGUUUTT against Jpt2, the z-score was 1.05.

For the sequence GGUGGCUCAGAAAUCCUAUTT against Rbpjl, the z-score was -0.206.

Consider GCUCAGACAAGAAUUGCUATT against Specc1, for which the z-score is -0.612.

Take CUGUUACCUAUCCCUCAUCTT against Sstr3: the z-score is -0.663.

GCCUCUAUUCUACACCACATT against Gpr137: the z-score is -2.1 (active).

Take GUAUCCUUCACAACUGUCUTT against Olfr786: the z-score was -1.66.

On to “GCUACAGGGAAGUAUUGAATT against Apc”, for which the z-score is 2.05 (active).

As for CCAUCGUCCAAAGUACAUGTT against Rbp4, the z-score was -1.39.

In the case of GGGAAGGAUUUUUGAUGAUTT against Arfgap1, the z-score was 1.33.

For GGAACAAAGAAGUCAAAGATT against Olfr16, the z-score is -0.765.

Consider CCAGGAUUGAUUUAGAAAATT against BC107364, for which the z-score is 1.29.

With CCACGAGGAGCUCAUUUUCTT against Dhfr, the z-score was 0.385.

For CGGUAGAGUGCUUACGCAATT against Camk2g, the z-score is 0.869.

Turning to GGAGGUUUUACUCAAACAUTT against Sec14l2, the z-score is 1.35.

For GGCAAAGUUGUCCUAAGGUTT against Rab27b, the z-score is 2.54 (active).

With CCAUCAGGUUUAAGUCGUATT against Vps36, the z-score was -0.698.

Consider GGACAAAACCAUCUCCUUCTT against Olfr17, for which the z-score is 0.324.

With GGGUUUUUUUUUCCUUGAATT against Smndc1, the z-score was -0.313.

Turning to CGGCUUACGCAUGUCUAUGTT against Polr2a, the z-score was -2.01 (active).

As to GCAAUAUUUCAGCACACUGTT against Txndc16, the z-score is -1.08.

For the sequence GGGAAGAGAGACGAAAAAATT against Nufip1, the z-score was 1.13.

With GCUUUUGACACUUAUAUGATT against Ptk7, the z-score was -0.299.

On to GGAGAAGGAUGGAGUGUUUTT against Brms1l, for which the z-score was 1.8.

With CGGGAUAGACUAUAAGACUTT against Rab40c, the z-score was 0.612.

Turning to GGUAUAAGGUCAUAGAAUUTT against E230016K23Rik, the z-score is 0.429.

Turning to GCAUAGAUUGAUGGCUAAUTT against Chd8, the z-score was 1.18.

With GGAUGUCUGGAAUGAAACATT against Slc17a4, the z-score was -3.16 (active).

Consider CCUAGUCUAGCUGACUUGCTT against Eppin, for which the z-score was 1.41.
